Source: PubChem BioAssay
APEX1 inh – inhibitors of human APE1 endonuclease | 0.35% of 350,000 active | P27695 | recombinant APE1, TAMRA/BHQ-2 abasic DNA cleavage fluorescence | Potency, µM (doses to about 65.8 µM), actives largely listed as inhibitors; note: nearly all actives have a fitted effect of over 55% in size
Target sequence (P27695 whole entry, looked up): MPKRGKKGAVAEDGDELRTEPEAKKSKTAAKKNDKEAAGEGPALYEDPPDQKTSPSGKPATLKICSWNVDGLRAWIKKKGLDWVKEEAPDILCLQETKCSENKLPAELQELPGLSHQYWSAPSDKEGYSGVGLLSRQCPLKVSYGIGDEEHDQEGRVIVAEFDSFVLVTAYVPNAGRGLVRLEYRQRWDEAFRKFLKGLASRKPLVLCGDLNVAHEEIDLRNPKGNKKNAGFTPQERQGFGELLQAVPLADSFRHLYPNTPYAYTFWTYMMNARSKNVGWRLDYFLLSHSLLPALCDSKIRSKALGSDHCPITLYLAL
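Step 1: APE1 (0.75 nM) with compound, 15 min RT. Step 2: add 50 nM fluorophore/quencher THF duplex. Step 3: three fluorescence reads 60 s apart (525/598 nm); read 3 minus read 1 = reaction progress.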
BLM helicase inh – inhibitors of human Bloom syndrome helicase BLM. P54132. recombinant BLM DNA unwinding, fluorescence dequenching. Potency, µM (titrated, usually from 56.1 µM), hits mostly inhibitors. 0.2% of 350,000 active. AID 2528; note: nearly all actives have a fitted effect of over 35% in size
TDP1 block – TDP1 (human) enzyme inhibition; Q9NUW8; recombinant TDP1, AlphaScreen DNA substrate cleavage; 0.28% of 350,000 active; Potency, µM (top dose mostly 130 µM), usual class: inhibitors; note: nearly all actives have a fitted effect of over 40% in size
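Enzyme-compound mixtures sat 15 min at room temperature, followed by a 5 min reaction with 15 nM final substrate and 10 min with AlphaScreen beads. Recombinant human Tdp1 was used at 1 nM final.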
RECQ1 helicase – RECQ1 (human) helicase inhibition; Potency, µM (doses to about 57.3 µM), most hits filed as inhibitors; AID 2549; P46063; RECQ1 DNA unwinding, red fluorescence kinetic read; 0.54% of 240,000 active; note: nearly all actives have a fitted effect of over 30% in size
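50 nM RECQ1T1 preincubated 15 min with compound in Tris pH 8.0 buffer with MgCl2, DTT, Tween-20 and 2.5 ug/ml poly(dI-dC); started with 200 nM TAMRA/BHQ-2 forked duplex and 2 mM ATP. Unwinding read as fluorescence (525/598 nm), two reads 2 h apart.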
L3MBTL1 block – blocks human L3MBTL1; Q9Y468; AlphaScreen L3MBTL1–H3K9me1 peptide binding; Potency, µM (titrated, usually from 57.1 µM), actives largely listed as inhibitors; 0.66% of 230,000 active; note: nearly all actives have a fitted effect of over 60% in size
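AlphaScreen assay: L3MBTL1 (50 nM final) was preincubated 30 min at room temperature with biotinylated H3(1-15)K9me1 peptide (75 nM final), then 30 min with library compounds; streptavidin donor and nickel chelate acceptor beads (10 ug/mL final) added, 30 min dark.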
JMJD2E inh – blocks human JMJD2E demethylase activity | JMJD2E catalytic domain, FDH-coupled NADH fluorescence (FDH is formaldehyde dehydrogenase) | B2RXH2 | 1.6% of 230,000 active | AID 2147 | Potency, µM (titrated, usually from 57.1 µM), most hits filed as inhibitors; active = well fitted inhibition curve with a large enough effect, not every such curve was filed as active; inconclusive = small, poorly fitted or top-dose-only effect, or another doubt; inactive = no such curve, though single readings can be large or run the other way; note: nearly all actives have a fitted effect of over 50% in size
Target sequence (B2RXH2 1-337 limits assumed): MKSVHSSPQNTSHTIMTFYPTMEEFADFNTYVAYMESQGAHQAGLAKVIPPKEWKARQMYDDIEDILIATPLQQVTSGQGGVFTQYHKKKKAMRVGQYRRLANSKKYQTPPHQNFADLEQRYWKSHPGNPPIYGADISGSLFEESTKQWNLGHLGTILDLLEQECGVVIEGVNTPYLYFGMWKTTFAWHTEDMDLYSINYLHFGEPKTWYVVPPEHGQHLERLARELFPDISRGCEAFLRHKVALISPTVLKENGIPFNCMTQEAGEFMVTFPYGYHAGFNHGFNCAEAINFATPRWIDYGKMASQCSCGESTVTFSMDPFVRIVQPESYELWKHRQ
Hits are given with their value; ! = not confirmed by another sample; [ ] = dose if it differs, or a comment. The full list was thinned out, with hits kept by preference. Unless noted, calls come from the whole dose curve; as a rule, active = well fitted curve in the direction sought with a large enough effect; inconclusive = small, poorly fitted or top-dose-only effect, or another doubt; inactive = no such curve, though single readings can be large; an effect the other way counts as inactive or inconclusive.

What do the screens show for `O=C(CNC(=O)c1ccc(Br)o1)NCc1ccc(Cl)cc1Cl`?
APEX1 inh: 13µM; BLM helicase inh: inactive; TDP1 block: inactive

Results for CCOC(=O)c1c(C)oc2c1c(CN1CCN(C(=O)OCC)CC1)c(O)c1ccccc12 ?
APEX1 inh: inactive; BLM helicase inh: inactive; TDP1 block: inactive; RECQ1 helicase: inactive; L3MBTL1 block: inactive; JMJD2E inh: 25µM

Results for CCC(=Nc1ccccc1O)C1=C(O)CC(c2ccccc2)CC1=O (centres undefined) ?
APEX1 inh: inactive; BLM helicase inh: inactive; TDP1 block: inactive; RECQ1 helicase: inactive; L3MBTL1 block: inactive; JMJD2E inh: 25µM

Results for NC(=O)CN1C(=O)NC(c2ccccc2)(c2ccccc2)C1=O ?
APEX1 inh: inactive; BLM helicase inh: inactive; TDP1 block: 45µM

What do the screens show for `C#CCOCCOCCOCCNc1nc(N2CCN(C(=O)[C@H](CCCCN)n3cc([C@@H](N)CC(C)C)nn3)CC2)nc(N2CCN(C(=O)[C@H](CCCCN)n3cc([C@@H](N)CC(C)C)nn3)CC2)n1`?
APEX1 inh: inactive; BLM helicase inh: inactive; TDP1 block: inactive; RECQ1 helicase: inactive; L3MBTL1 block: inactive; JMJD2E inh: inactive

Results for Cc1ccc(NS(=O)(=O)c2cc3c(cc2N2CCCCC2)NC(=O)CC3)cc1C ?
TDP1 block: inactive

How did COC(=O)CCC(=O)OC1(C)C(=O)C=C2C=C(C3CC3)N(C3CCCC3)C=C2C1=O (centres undefined) do in these assays?
APEX1 inh: inactive[12.4 µM]; BLM helicase inh: inactive[12.4 µM]; TDP1 block: inactive[12.3 µM]; RECQ1 helicase: inactive[11.5 µM]; JMJD2E inh: inactive[11.4 µM]

How did Nc1ccccc1Oc1ccccc1 do in these assays?
APEX1 inh: inactive; BLM helicase inh: inactive; TDP1 block: inactive; RECQ1 helicase: inactive

What do the screens show for `N#CC1=C(N)N(c2ccc(F)cc2)C2=C(C1c1ccc(O)cc1)S(=O)(=O)CC2` (centres undefined)?
APEX1 inh: inconclusive; BLM helicase inh: inactive; TDP1 block: inactive; RECQ1 helicase: inconclusive; JMJD2E inh: 20µM

What do the screens show for `COC(=O)c1c(-c2ccc(C(C)(C)C)cc2)csc1NC(=O)C1C2CCC(O2)C1C(=O)O` (centres undefined)?
APEX1 inh: inactive; BLM helicase inh: inactive; TDP1 block: inactive; RECQ1 helicase: inactive; L3MBTL1 block: inactive; JMJD2E inh: 15.8µM

What do the screens show for `C=CCn1c(CNc2ccccc2)nnc1SCC(=O)N/N=C/c1ccc(O)cc1O`?
APEX1 inh: inactive; BLM helicase inh: inactive; TDP1 block: inactive; RECQ1 helicase: inactive; L3MBTL1 block: inactive; JMJD2E inh: 22µM

How did CCn1c(C)nc2cc(C(=O)N/N=C/c3cccc(O)c3O)ccc21 do in these assays?
APEX1 inh: inactive; BLM helicase inh: inactive; RECQ1 helicase: inactive; L3MBTL1 block: inconclusive; JMJD2E inh: 3.5µM

Results for CN(C)c1ccc(NC(=O)CC(NCc2ccccn2)C(=O)O)cc1 (centres undefined) ?
APEX1 inh: inactive; BLM helicase inh: inactive; TDP1 block: inactive; RECQ1 helicase: inactive; L3MBTL1 block: 13µM; JMJD2E inh: inactive

Results for Cc1c(C(=O)N2CCOCC2)oc2c1-c1nn(CC(=O)NCc3cccc(Cl)c3)cc1CC2 ?
BLM helicase inh: inactive; TDP1 block: inactive

Results for O=C1CNC(=O)/C(=C/c2ccco2)N1 ?
APEX1 inh: inconclusive; BLM helicase inh: inactive; RECQ1 helicase: inactive; L3MBTL1 block: 35µM; JMJD2E inh: inactive

Results for O=c1c2ccccc2nc2sc(Nc3ccc(F)cc3)nn12 ?
APEX1 inh: inconclusive; TDP1 block: 56µM; L3MBTL1 block: inactive

What do the screens show for `CC(C)(C)c1ccc(C(=O)NCC(c2cccnc2)N2CCc3ccccc3C2)cc1` (centres undefined)?
BLM helicase inh: inactive; TDP1 block: inactive

Results for CCN1C(=O)[C@H]2[C@H]3[C@H](O)[C@H](O)C/C(=N/O[C@@H]4O[C@@H](COC(C)=O)[C@@H](OC(C)=O)[C@@H](OC(C)=O)[C@H]4OC(C)=O)[C@@H]3CC[C@@H]2C1=O ?
APEX1 inh: inactive[12.4 µM]; BLM helicase inh: inactive[12.4 µM]; TDP1 block: inactive[21 µM]; RECQ1 helicase: inactive[11.5 µM]

What do the screens show for `CCCCC(=O)Nc1ccc(C(=O)NNC(=O)CCc2ccccc2)cc1`?
APEX1 inh: inactive; BLM helicase inh: inactive; RECQ1 helicase: inactive; L3MBTL1 block: inactive; JMJD2E inh: inactive

What do the screens show for `N#Cc1ccc(C(=O)N(Cc2ccco2)Cc2cccs2)cc1`?
TDP1 block: inactive

How did Cc1ccc(NS(=O)(=O)c2cc3c(cc2N(C)C)CCC(=O)N3)cc1C do in these assays?
TDP1 block: inactive

Results for CC(=O)NC(c1ccc(C)cc1)c1cc([N+](=O)[O-])c2cccnc2c1O (centres undefined) ?
APEX1 inh: inactive; BLM helicase inh: inactive; TDP1 block: inactive; RECQ1 helicase: inactive; L3MBTL1 block: 5µM; JMJD2E inh: inconclusive

Results for COc1ccc(C(=O)Nc2ccnn2C2CCN(Cc3ccc4nonc4c3)CC2)cc1 ?
APEX1 inh: 5.3µM; BLM helicase inh: inactive; TDP1 block: 22µM

How did CC(=O)Nc1ccc2nc3ccccc3nc2c1 do in these assays?
APEX1 inh: inactive; BLM helicase inh: inactive; RECQ1 helicase: inactive; L3MBTL1 block: inactive; JMJD2E inh: 14µM

Results for O=C(O)CSc1c2c(nc3cc(C(=O)Nc4ccc(F)c(Cl)c4)ccc13)CCCC2 ?
APEX1 inh: inactive; BLM helicase inh: inactive; TDP1 block: 56µM

Results for CC1(OC(=O)CCc2ccccc2)C(=O)C=C2C=C(c3ccc(C#N)cc3)N(CCN3CCOCC3)C=C2C1=O (centres undefined) ?
APEX1 inh: inactive[12.4 µM]; BLM helicase inh: inactive[12.4 µM]; TDP1 block: inactive[12.3 µM]; RECQ1 helicase: inactive[11.5 µM]; JMJD2E inh: 12.6µM

What do the screens show for `COC(=O)[C@@H](NC(=O)O[C@@H]1C(=O)c2cc(OC)ccc2O[C@H]1c1ccc(OC)c(Br)c1)C(C)C`?
APEX1 inh: inactive; BLM helicase inh: inactive; TDP1 block: inactive; RECQ1 helicase: inactive; JMJD2E inh: inconclusive

What do the screens show for `COC(=O)C(N)Cc1ccc(O)cc1` (centres undefined)?
APEX1 inh: inactive; BLM helicase inh: inactive; TDP1 block: inactive; RECQ1 helicase: inactive; JMJD2E inh: inactive

How did Cc1nc(S/C(=C/c2ccc(-c3cc(Cl)ccc3C)o2)C(=O)O)n[nH]1 do in these assays?
APEX1 inh: inactive; BLM helicase inh: inactive; TDP1 block: inactive; RECQ1 helicase: inactive; L3MBTL1 block: inactive; JMJD2E inh: 5µM

What do the screens show for `COc1cccc(/C=N/NC(=S)NC2CC3CC2C2C=CCC32)c1O` (centres undefined)?
APEX1 inh: inactive; BLM helicase inh: inactive; RECQ1 helicase: inactive; L3MBTL1 block: inactive; JMJD2E inh: inactive

Results for Nc1ccc(C(=O)N/N=C/c2cn(Cc3ccc(F)cc3)c3ccccc23)cc1 ?
APEX1 inh: inactive; BLM helicase inh: inactive; TDP1 block: inactive
